# In the library only some 4.8% were active in any assay of this set; here they are far more common.
# ssDAF12 agonist: S. stercoralis DAF-12 activation, primary screen; HEK293 ssDAF-12/GRIP1 lit1-tk-luc reporter, luminescence; % of 3 µM dafachronic acid response; activation, % at 6.8 µM; actives 1% (n = 370,000); AID 652126;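 active means activation above the mean over all tested compounds plus 3 SD, cut at about 0.9% in these data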;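 further: 0% = DMSO-only wells and 100% = 3 µM delta7-dafachronic acid wells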
# SMARCA2 activ: activators of SMARCA2 function. MG213 cells, MMTV-luciferase reporter, dexamethasone, overnight. activation, % at 9.1 µM. actives 1% (n = 370,000). AID 652017; in the data active means activation above about 7.8%;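 further: 0% = vehicle wells and 100% = reference activator wells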
# DAX1 inh-1: DAX1 (NR0B1) inhibition, primary screen; inhibition, % at 6.8 µM; AID 652010; HEK293T StAR-luciferase reporter, SF-1/DAX-1 repression relief; actives 1.1% (n = 370,000);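 active means inhibition above the mean over all tested compounds plus 3 SD, cut at about 3.6% in these data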;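 further: 0% = DAX-1 cells with DMSO and 100% = cells lacking DAX-1 with DMSO; higher inhibition means more luminescence from relief of DAX-1 repression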
# DAX1 inh-2: NR0B1 (DAX1) inhibition; P51843; HEK293 Gal4-DAX1 luciferase reporter, luminescence; inhibition, % at 6.75 µM; actives 0.99% (n = 340,000); AID 504766;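 active means inhibition above the mean over all tested compounds plus 3 SD, cut at about 4.2% in these data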;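 further: 0% = DAX1-transfected cells with DMSO and 100% = empty-vector control cells with DMSO; inhibition shows as a rise in luminescence from relieved DAX1 repression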
# Target sequence (P51843 207-470 limits assumed): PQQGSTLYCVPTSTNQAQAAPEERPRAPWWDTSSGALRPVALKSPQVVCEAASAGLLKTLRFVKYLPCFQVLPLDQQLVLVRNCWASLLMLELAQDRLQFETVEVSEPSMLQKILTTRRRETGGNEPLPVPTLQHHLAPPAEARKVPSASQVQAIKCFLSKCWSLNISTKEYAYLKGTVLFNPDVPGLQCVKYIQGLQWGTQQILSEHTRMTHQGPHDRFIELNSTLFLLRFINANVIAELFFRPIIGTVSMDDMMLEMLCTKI
# hcDAF12 agonist: activates DAF-12 receptor from parasite H. contortus | HEK293 hcDAF-12 lit1-tk-luc reporter, luminescence; 0% DMSO, 100% Δ7-dafachronic acid | activation, % at 6.8 µM | actives 1.4% (n = 370,000) | AID 652067;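 active means activation above the mean of all tested compounds plus 3 SD, cut at about 5.5% in these data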;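 further: 100% = response to 3 µM Δ7-dafachronic acid high control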
# hgDAF-12 ag: agonists of H. glycines DAF-12 nuclear receptor | HEK293 GAL4-hgDAF12 UAS-luciferase reporter, agonist luminescence; normalized to butyrate control | activation, % at 6.8 µM | actives 1.8% (n = 370,000);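 active means activation above a cutoff set at the mean of all screened compounds plus 3 SD, cut at about 10% in these data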;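 further: 0% = DMSO wells and 100% = sodium butyrate wells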
# LXR ag: activates human LXR-beta, counter-screen for hcDAF-12 agonists. shares compounds with hcDAF12 agonist. HEK293 Gal4-LXR tk-luc reporter, luminescence, 24 h; normalized: DMSO 0%, positive control 100%. activation, % at 6.8 µM. 3,400 tested, under 10 active;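 active means mean percent activation of the reporter above a cutoff set as the average over tested compounds plus their standard deviation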
# hcDAF12 conf: hcDAF-12 agonism, confirmation assay | activation, % at 6.8 µM | HEK293 hcDAF-12 lit1-tk-luc reporter, luminescence; % of Δ7-dafachronic acid response | shares compounds with hcDAF12 agonist | actives 61% (n = 3,400);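 active means mean activation across triplicate tests above the threshold derived from the earlier primary screen, cut at about 5.5% in these data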;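 further: 0% = DMSO only wells and 100% = 3 µM Δ7-dafachronic acid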
# An asterisk follows results filed as active; / = no result given.
SMILES,ssDAF12 agonist,SMARCA2 activ,DAX1 inh-1,DAX1 inh-2,hcDAF12 agonist,hgDAF-12 ag,LXR ag,hcDAF12 conf
CCOC(=O)N1N=C(c2ccc(C)cc2)CC1(O)C(F)(F)F (stereo not given),0,5,4.3*,-1,8.1*,11*,1,8.0*
CCCCCOc1ccc(NS(C)(=O)=O)cc1,0,5,1,1,8.0*,2,0,4
CC(C)CCNC(=O)C1CC(c2ccccc2[N+](=O)[O-])=NO1 (stereo not given),0,2,0,2,7.2*,4,0,4
Cc1ccc(Cc2c(-c3ccc(C#N)cc3)nc3ccc(C)cn23)cc1,-1,-1,1,/,2,8,/,/
O=C(NC1=NCCS1)c1sc2cc(F)ccc2c1Cl,1.3*,6,2,3,9.4*,11*,2,15*
C=CCOn1c(=O)c(-c2ccccc2)[n+]([O-])c2ccccc21,0,-3,0,0,4,-2,/,/
O=C(NCc1ccccc1Cl)c1ccc2ccccc2n1,1.1*,1,0,0,7.7*,11*,1,9.1*
COc1ccc(-c2nc3c4ccccc4ccn3c2CN2CCCCC2)cc1,-1,-1,0,2,7.0*,4,0,1
Nc1ccc2nc(-c3ccccc3)sc2c1,0,4,2,-3,9.7*,11*,2,7.1*
COc1ccc2nc(-c3ccc(F)cc3)sc2c1,1.0*,4,3,-2,9.3*,11*,1,6.7*
CC(C(=O)N1CCc2ccccc21)N1CCN(S(=O)(=O)c2cccs2)CC1 (stereo not given),-1,2,0,-1,-1,-1,/,/
O=C(Nc1ccc(Cl)cc1)Nc1ccccc1Sc1ncc([N+](=O)[O-])s1,1.1*,4,0,-1,7.6*,4,0,1
CSc1nc(=S)n(Cc2ccccc2)c(C)c1C(C)=O,-1,0,1,0,9.1*,0,0,1
Cc1ccc(Nc2nc(-c3cccnc3)cs2)cc1Cl,1,2,1,4,11*,9,1,12*
C/C(=N\Nc1nc2ccccc2[nH]1)c1ccc(C)o1,2.2*,3,1,0,7.5*,8,0,8.6*
CNc1c2cccc(C)c2nc2c(C(=O)NCCN(C)C)cccc12,4.1*,-5,-5,4,38*,9,0,-4
NNc1nc(-c2ccccc2)nc2sc3c(c12)CCCC3,1,1,2,3,7.8*,3,2,19*
Brc1cccc(-c2nnc(-c3ccccc3)o2)c1,1.6*,-1,3.9*,4,11*,10*,2,11*
Cc1ccc(OCc2nc(C#N)c(NCc3ccc4c(c3)OCO4)o2)cc1,-2,-4,-1,2,-1,-3,/,/
CC(C)n1cc(C#N)c(N)n1,-1,5,1,3,0,-2,/,/
CC1CC1C(=O)OCC(=O)NC(=O)c1ccccc1 (stereo not given),-1,2,2,-1,0,1,/,/
Cc1cc(N)n(-c2ccc(C)c(C)c2)n1,0,3,1,1,7.1*,8,0,5
Cc1ccc(Nc2nnc(SC/C(O)=C(\C#N)c3nc4ccccc4[nH]3)s2)c(C)c1,0,-3,0,1,9.4*,1,0,5
CC(=O)Nc1sc(N/N=C\c2cccc(Cl)c2)nc1-c1cccs1,-1,2,1,1,8.4*,5,0,7.8*
O=[N+]([O-])c1ccc2nc(-c3ccccc3)n(OCc3ccc(Cl)cc3)c2c1,-1,3,2,2,2,7,/,/
SMILES,ssDAF12 agonist,SMARCA2 activ,DAX1 inh-1,DAX1 inh-2,hcDAF12 agonist,hgDAF-12 ag,LXR ag,hcDAF12 conf
COc1ccc(C(C)=O)cc1COc1ncnc2ccccc12,-2,-4,0,1,-1,0,/,/
O=C(NC(=S)Nc1cc([N+](=O)[O-])ccc1O)C1CC1,-1,-1,0,0,9.6*,3,0,1
COc1ccc(Nc2c(-c3ccco3)nc3cccc(C)n23)cc1,-1,3,0,2,0,-1,/,/
[O-]/[N+](=C\c1ccco1)c1ccc(Cl)cc1,0,1,-1,0,1,3,/,/
O=[N+]([O-])c1cnc(Sc2ccncn2)c([N+](=O)[O-])c1,0,0,0,2,2,0,/,/
O=C(NCCN1CCN(c2ccccc2)CC1)C1CCN(S(=O)(=O)c2cccs2)CC1,-1,-2,-1,0,-1,-3,/,/
O=C(CSc1ncc(-c2ccccc2)n1C1CCCC1)N1CCc2ccccc21,0,1,0,0,7.4*,6,0,3
O=C1NC(=O)C(CC(=O)N(Cc2cccs2)C2(C(=O)NC3CCCC3)CCCCC2)N1 (stereo not given),-1,2,0,-1,8.7*,-1,0,0
CCCc1cc(=O)c2ccc(OCC(C)=O)cc2o1,0,-2,0,1,-2,-1,/,/
CCOC(=O)C1CCCN(C(=O)/C=C/c2ccccc2)CC1 (stereo not given),-1,-1,-1,/,1,3,/,/
O=C(Nc1nc2c(s1)CCCC2)c1cccs1,1,2,3,-2,9.5*,10,1,6.1*
C=CCc1cccc(C=Nc2ccc(Br)cc2)c1O,0,-4,0,-1,-2,1,/,/
C/C(=N\Nc1ccccc1[N+](=O)[O-])c1ccccc1O,0,5,0,4.4*,6.9*,6,1,14*
Clc1ccc(OCCCCN2CCc3ccccc3C2)cc1,0,5,0,-1,10*,8,0,3
Cc1ccccc1CC(=O)NC1CCCc2ccccc21 (stereo not given),-1,0,0,0,0,-1,/,/
O=C(NC1CCCCCC1)c1ccc(N2CCCC2=O)cc1,0,1,2,2,6.7*,11*,0,2

# Bioassay records (PubChem)
